Assay results published in PubChem BioAssay (EPA / NIEHS).
Inconclusive results are not listed. Calls of active or inactive are those of the source. How the source made its calls, unless noted: active means hit-call score of the fitted dose curve at least 0.9, where 1 is the maximum; inactive means score below 0.9.

What was measured:
[1] = target: Myc proto-oncogene protein (Homo sapiens) (UniProt P01106); assay: ATG_Myc_CIS: Attagene CIS-FACTORIAL HepG2 Assay for human Myelocytomatosis (Myc) Proto-Oncogene Transcription Factor (AID 2282990); settings: HepG2, Attagene cis-reporter transcription factor activity; actives raise or lower the signal
Summary of the method: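 HepG2 cells transiently transfected with multiple cis-promoter-driven reporter transcription units, so endogenous TF activity is read. After 24 h compound exposure, reporter mRNA was quantified by RT-PCR, 6-FAM labelling, HpaI digestion and capillary electrophoresis; bidirectional fit versus DMSO.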

[2] = ATG_NF_kB_CIS: Attagene CIS-FACTORIAL HepG2 Assay for human Nuclear Factor Kappa B (NF-kB) (AID 2282991); settings: HepG2 Attagene cis-factorial NF-kB reporter mRNA; actives raise or lower the signal
Summary of the method: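 Multiplexed cis-reporter assay in transiently transfected HepG2. 24 h treatment; RNA isolated, RT-PCR, labelled fragments resolved by CE. DMSO baseline.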

[3] = ATG_NRF2_ARE_CIS: Attagene CIS-FACTORIAL HepG2 Assay for human Nuclear Factor Erythroid 2 Related Factor 2 (NFR2) response to Antioxidant Response Elements (ARE) (AID 2282992); settings: HepG2 Attagene ARE/NRF2 reporter, transcription factor activity; actives raise or lower the signal;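 on AC50: reporter mRNA level measured by RT-PCR and capillary electrophoresis fluorescence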
Summary of the method: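 Readout: reporter mRNA quantified by RT-PCR plus FAM-labelled primer extension, HpaI digestion and capillary electrophoresis, 24 h after dosing transfected HepG2 cells. Gain or loss of signal is fitted bidirectionally against DMSO baseline.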

[4] = ATG_Oct_MLP_CIS: Attagene CIS-FACTORIAL HepG2 Assay for human Octamer-Binding Transcription Factor (Oct) (AID 2282993); settings: HepG2 Attagene cis-factorial Oct reporter, mRNA; actives raise or lower the signal
Summary of the method: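 Read-out: reporter mRNA via RT-PCR plus capillary electrophoresis of 6-FAM-labelled fragments. Transiently transfected HepG2, 24 h exposure, endogenous TF activity on cis elements. Gain or loss of signal fitted relative to DMSO.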

[5] = target: Cellular tumor antigen p53 (Homo sapiens) (UniProt P04637); assay: ATG_p53_CIS: Attagene CIS-FACTORIAL HepG2 Assay for human p53 Transcription Factor (AID 2282994); settings: HepG2 p53 cis-element reporter, Attagene mRNA; actives raise or lower the signal
Summary of the method: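 Read-out: reporter mRNA by RT-PCR plus capillary electrophoresis with fluorescence detection. Human HepG2 liver cells carried transfected multi-reporter cis-element constructs, dosed 24 h. Gain or loss of signal fitted bidirectionally against DMSO control.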

[6] = target: human Peroxisome Proliferator-activated Receptor alpha (PPARa), PPARA (gene 5465) (UniProt Q07869); assay: ATG_PPARa_TRANS: Attagene TRANS-FACTORIAL HepG2 Assay for human Peroxisome Proliferator-activated Receptor alpha (PPARa) (AID 2283001; active means hit-call score of the fitted dose curve at least 0.9, where 1 is the maximum;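 on AC50: potency for gain of reporter signal over DMSO so agonist or activator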)
Summary of the method: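 Exposure: 24 h, transiently transfected HepG2 cells. Endpoint: GAL4-UAS reporter mRNA, RT-PCR with capillary electrophoresis fluorescence. Baseline: DMSO; increases fitted.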

[7] = target: Nuclear receptor subfamily 1 group I member 2 (Homo sapiens) (UniProt O75469); assay: ATG_PXR_TRANS: Attagene TRANS-FACTORIAL HepG2 Assay for human Pregnane X Receptor (PXR) (AID 2283008; active means hit-call score of the fitted dose curve at least 0.9, where 1 is the maximum)
Summary of the method: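 Trans-factorial format: exogenous NR-Gal4 fusion activity, not endogenous factor, in transfected human HepG2 liver cells. After 24 h dosing, RNA isolated, reverse-transcribed, amplified and resolved by capillary electrophoresis; induction scored versus DMSO.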

[8] = target: human Peroxisome Proliferator-activated Receptor delta (PPARd), PPARD (gene 5467) (UniProt Q03181); assay: ATG_PPARd_TRANS: Attagene TRANS-FACTORIAL HepG2 Assay for human Peroxisome Proliferator-activated Receptor delta (PPARd) (AID 2283002; active means hit-call score of the fitted dose curve at least 0.9, where 1 is the maximum)
Summary of the method: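 HepG2 cells transiently transfected with multiplexed GAL4-UAS reporter units and exogenous chimeric NR-Gal4 proteins; 24 h compound exposure. Reporter mRNA measured by RT-PCR, 6-FAM labelling, HpaI digestion and capillary electrophoresis; gain of signal versus DMSO.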

[9] = target: Peroxisome proliferator-activated receptor gamma (Homo sapiens) (UniProt P37231); assay: ATG_PPARg_TRANS: Attagene TRANS-FACTORIAL HepG2 Assay for human Peroxisome Proliferator-activated Receptor-gamma (PPARg) (AID 2283007; active means hit-call score of the fitted dose curve at least 0.9, where 1 is the maximum)
Summary of the method: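 Human hepatoma HepG2, transient MRTU transfection, 24 h treatment. mRNA reporter signal by RT-PCR plus capillary electrophoresis, fluorescence detection; fitted for increase over DMSO negative control.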

[10] = target: human RAR-related Orphan Receptor beta (RORb), RORB (gene 6096) (UniProt Q92753); assay: ATG_RORb_TRANS: Attagene TRANS-FACTORIAL HepG2 Assay for human RAR-related Orphan Receptor beta (RORb) (AID 2283010; active means hit-call score of the fitted dose curve at least 0.9, where 1 is the maximum)
Summary of the method: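 HepG2, transient MRTU transfection (GAL4-UAS reporters, exogenous NR-Gal4 chimeras); 24 h compound exposure; total RNA → RT-PCR → 6-FAM primer extension → HpaI digest → CE fluorescence. Positive direction vs DMSO baseline.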

[11] = BSK_3C_TissueFactor: BioMAP Diversity Plus: 3C Assay for Tissue Factor Biomarker Activity (AID 2282997); settings: BioMAP 3C HUVEC, tissue factor biomarker readout; actives raise or lower the signal
Summary of the method: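 HUVEC, 3C system, 24 h post-dose; Tissue Factor by ELISA; bidirectional fit vs DMSO baseline.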

[12] = BSK_3C_uPAR: BioMAP Diversity Plus: 3C Assay for Urokinase-type plasminogen activator receptor (uPAR) Biomarker Activity (AID 2282998); settings: BioMAP 3C HUVEC, uPAR biomarker ELISA; actives raise or lower the signal
Summary of the method: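 HUVEC primary cells; 24 h post-dose; uPAR by ELISA; gain or loss of signal fitted bidirectionally vs DMSO baseline.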

[13] = BSK_3C_VCAM1: BioMAP Diversity Plus: 3C Assay for Vascular cell adhesion molecule 1 (VCAM1) Biomarker Activity (AID 2282999); settings: BioMAP 3C HUVEC, VCAM1 ELISA, cytokine-stimulated; actives raise or lower the signal
Summary of the method: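 Vascular primary endothelium (human umbilical vein) was exposed to chemicals and assayed 24 h later. VCAM-1 levels came from ELISA, with DMSO serving as baseline for bidirectional fitting.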

[14] = BSK_4H_Eotaxin3: BioMAP Diversity Plus: 4H Assay for Eotaxin 3 Biomarker Activity (AID 2283000); settings: primary human endothelial cells (HUVEC); actives raise or lower the signal
Summary of the method: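 Readout is Eotaxin-3 (CCL26) level by ELISA in primary human umbilical vein endothelial cells harvested 24 h after chemical exposure; activity fitted in both directions against DMSO control.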

[15] = read-out: Intercellular Adhesion Molecule 1 (ICAM1), ICAM1 (gene 3383); assay: BSK_3C_ICAM1: BioMAP Diversity Plus: 3C Assay for Intercellular Adhesion Molecule 1 (ICAM1) Biomarker Activity (AID 2283003); settings: primary human endothelial cells (HUVEC); actives raise or lower the signal
Summary of the method: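 ELISA read-out of ICAM-1; HUVEC (primary human), 3C system, 24 h post-dosing; bidirectional fit vs DMSO baseline.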

[16] = target: Retinoic acid receptor alpha (Homo sapiens) (UniProt P10276); assay: ATG_RARa_TRANS: Attagene TRANS-FACTORIAL HepG2 Assay for human Retinoic Acid Receptor alpha (RARa) (AID 2283005; active means hit-call score of the fitted dose curve at least 0.9, where 1 is the maximum)
Summary of the method: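 HepG2 cells transiently transfected with multiple reporter units expressing chimeric RARα-GAL4 fusion, with GAL4-UAS-driven reporters. After 24 h compound exposure, reporter mRNA induction quantified by RT-PCR and capillary electrophoresis with fluorescent labeling; gain-of-signal fitted relative to DMSO control.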

[17] = target: human Retinoic Acid Receptor gamma (RARg), RARG (gene 5916) (UniProt P13631); assay: ATG_RARg_TRANS: Attagene TRANS-FACTORIAL HepG2 Assay for human Retinoic Acid Receptor gamma (RARg) (AID 2283009; active means hit-call score of the fitted dose curve at least 0.9, where 1 is the maximum)
Summary of the method: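 Readout: reporter transcript levels via RT-PCR, 6-FAM primer-extension labelling, HpaI digestion and capillary electrophoresis. Cells: HepG2 carrying transfected RARg-GAL4 chimera plus UAS reporter set. Dosing 24 h; DMSO negative control.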

Measured: AC50

Chain of Nuclear receptor subfamily 1 group I member 2 (Homo sapiens) (O75469 whole entry, looked up, the tested form may be a part): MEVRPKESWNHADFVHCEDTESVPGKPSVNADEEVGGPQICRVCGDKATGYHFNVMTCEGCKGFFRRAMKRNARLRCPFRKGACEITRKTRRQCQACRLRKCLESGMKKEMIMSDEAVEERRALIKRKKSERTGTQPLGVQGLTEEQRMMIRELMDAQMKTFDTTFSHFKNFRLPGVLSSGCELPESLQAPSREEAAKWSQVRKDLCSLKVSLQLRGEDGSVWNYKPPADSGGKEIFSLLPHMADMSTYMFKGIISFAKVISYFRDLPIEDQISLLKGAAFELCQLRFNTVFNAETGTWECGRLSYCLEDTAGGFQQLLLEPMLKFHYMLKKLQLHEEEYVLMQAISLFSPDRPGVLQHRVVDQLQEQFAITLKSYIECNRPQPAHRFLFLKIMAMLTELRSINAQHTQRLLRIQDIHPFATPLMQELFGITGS
Chain of Myc proto-oncogene protein (Homo sapiens) (P01106 whole entry, looked up): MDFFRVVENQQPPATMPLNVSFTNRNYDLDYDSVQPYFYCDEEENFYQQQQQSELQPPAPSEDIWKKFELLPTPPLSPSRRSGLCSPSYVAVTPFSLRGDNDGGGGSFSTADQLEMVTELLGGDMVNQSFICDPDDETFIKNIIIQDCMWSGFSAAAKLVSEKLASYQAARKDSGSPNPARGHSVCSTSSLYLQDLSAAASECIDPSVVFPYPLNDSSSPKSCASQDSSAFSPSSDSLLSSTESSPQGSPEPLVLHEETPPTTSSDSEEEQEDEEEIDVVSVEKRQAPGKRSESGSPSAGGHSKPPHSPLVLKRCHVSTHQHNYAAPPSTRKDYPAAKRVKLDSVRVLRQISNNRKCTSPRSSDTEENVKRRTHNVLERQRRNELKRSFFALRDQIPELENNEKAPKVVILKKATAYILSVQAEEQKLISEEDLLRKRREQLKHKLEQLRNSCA
Chain of human Peroxisome Proliferator-activated Receptor delta (PPARd), PPARD (gene 5467) (Q03181 whole entry, looked up, the tested form may be a part): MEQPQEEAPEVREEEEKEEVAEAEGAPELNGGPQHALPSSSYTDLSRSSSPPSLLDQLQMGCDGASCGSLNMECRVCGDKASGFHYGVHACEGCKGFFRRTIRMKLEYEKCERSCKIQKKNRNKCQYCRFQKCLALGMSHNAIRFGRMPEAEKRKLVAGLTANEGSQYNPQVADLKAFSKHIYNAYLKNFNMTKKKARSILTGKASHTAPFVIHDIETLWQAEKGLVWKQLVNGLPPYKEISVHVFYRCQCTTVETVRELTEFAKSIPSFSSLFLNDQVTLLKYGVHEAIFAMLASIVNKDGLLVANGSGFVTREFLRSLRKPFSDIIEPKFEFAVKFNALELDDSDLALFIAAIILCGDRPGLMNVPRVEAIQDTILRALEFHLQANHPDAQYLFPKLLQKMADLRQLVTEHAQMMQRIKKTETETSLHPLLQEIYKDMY
Chain of human Peroxisome Proliferator-activated Receptor alpha (PPARa), PPARA (gene 5465) (Q07869 whole entry, looked up, the tested form may be a part): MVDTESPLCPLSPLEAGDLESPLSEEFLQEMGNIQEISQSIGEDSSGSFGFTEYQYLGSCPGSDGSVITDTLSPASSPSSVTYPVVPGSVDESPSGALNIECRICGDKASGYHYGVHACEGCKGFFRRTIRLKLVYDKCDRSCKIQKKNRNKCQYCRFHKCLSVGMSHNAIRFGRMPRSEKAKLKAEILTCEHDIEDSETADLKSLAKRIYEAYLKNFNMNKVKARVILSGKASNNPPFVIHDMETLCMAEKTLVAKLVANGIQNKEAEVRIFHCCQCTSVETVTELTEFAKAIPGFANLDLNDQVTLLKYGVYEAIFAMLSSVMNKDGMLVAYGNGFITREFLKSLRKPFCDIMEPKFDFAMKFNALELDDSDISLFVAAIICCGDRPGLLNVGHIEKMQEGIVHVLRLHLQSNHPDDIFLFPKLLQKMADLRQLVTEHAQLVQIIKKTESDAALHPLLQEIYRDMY
Chain of Cellular tumor antigen p53 (Homo sapiens) (P04637 whole entry, looked up): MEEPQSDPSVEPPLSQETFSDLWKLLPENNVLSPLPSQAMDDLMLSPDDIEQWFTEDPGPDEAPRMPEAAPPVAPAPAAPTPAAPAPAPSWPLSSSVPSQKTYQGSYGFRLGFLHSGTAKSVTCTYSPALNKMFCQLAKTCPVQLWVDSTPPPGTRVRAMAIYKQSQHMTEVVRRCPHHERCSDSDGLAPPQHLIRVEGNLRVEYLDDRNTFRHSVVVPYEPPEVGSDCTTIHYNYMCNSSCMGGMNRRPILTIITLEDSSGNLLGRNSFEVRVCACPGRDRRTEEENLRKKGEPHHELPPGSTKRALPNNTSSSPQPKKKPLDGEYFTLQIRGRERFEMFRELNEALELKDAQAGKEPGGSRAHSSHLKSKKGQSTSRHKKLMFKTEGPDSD
Chain of Peroxisome proliferator-activated receptor gamma (Homo sapiens) (P37231 whole entry, looked up): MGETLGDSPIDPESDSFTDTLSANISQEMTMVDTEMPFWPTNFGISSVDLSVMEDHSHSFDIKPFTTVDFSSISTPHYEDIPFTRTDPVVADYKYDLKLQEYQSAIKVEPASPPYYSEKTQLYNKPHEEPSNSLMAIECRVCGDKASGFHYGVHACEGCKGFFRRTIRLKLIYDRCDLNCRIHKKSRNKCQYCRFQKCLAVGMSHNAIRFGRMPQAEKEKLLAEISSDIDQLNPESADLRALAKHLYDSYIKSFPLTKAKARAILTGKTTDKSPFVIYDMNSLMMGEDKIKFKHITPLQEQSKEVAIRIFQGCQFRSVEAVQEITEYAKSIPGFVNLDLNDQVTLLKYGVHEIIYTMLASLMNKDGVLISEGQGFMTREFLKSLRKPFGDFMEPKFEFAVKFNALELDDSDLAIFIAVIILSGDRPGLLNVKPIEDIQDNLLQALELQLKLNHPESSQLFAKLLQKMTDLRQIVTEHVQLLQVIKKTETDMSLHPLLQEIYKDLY
Chain of Retinoic acid receptor alpha (Homo sapiens) (P10276 whole entry, looked up, the tested form may be a part): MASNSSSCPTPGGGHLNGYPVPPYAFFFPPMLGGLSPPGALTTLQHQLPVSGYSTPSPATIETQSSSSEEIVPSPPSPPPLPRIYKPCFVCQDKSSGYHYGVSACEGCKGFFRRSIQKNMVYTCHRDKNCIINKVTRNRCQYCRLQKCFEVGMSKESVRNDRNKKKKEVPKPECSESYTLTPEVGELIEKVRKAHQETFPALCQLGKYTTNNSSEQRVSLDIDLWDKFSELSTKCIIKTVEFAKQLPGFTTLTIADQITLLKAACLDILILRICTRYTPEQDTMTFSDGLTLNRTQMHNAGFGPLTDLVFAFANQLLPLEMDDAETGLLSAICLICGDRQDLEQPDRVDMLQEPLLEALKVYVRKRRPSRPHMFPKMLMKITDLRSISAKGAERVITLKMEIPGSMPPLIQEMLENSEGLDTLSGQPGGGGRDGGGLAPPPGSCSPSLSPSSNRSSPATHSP
Chain of human Retinoic Acid Receptor gamma (RARg), RARG (gene 5916) (P13631 whole entry, looked up, the tested form may be a part): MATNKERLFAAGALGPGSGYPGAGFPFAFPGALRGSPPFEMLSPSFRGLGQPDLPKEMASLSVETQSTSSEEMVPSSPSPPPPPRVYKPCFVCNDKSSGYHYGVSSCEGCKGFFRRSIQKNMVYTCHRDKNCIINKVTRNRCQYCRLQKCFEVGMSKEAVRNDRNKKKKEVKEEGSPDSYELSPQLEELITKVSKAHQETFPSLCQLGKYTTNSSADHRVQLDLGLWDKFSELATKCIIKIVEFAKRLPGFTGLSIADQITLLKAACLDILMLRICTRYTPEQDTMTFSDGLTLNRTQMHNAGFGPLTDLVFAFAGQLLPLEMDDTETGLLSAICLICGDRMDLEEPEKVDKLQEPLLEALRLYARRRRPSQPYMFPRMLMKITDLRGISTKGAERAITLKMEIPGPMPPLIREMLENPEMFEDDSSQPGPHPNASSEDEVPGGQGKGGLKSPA
Chain of human RAR-related Orphan Receptor beta (RORb), RORB (gene 6096) (Q92753 whole entry, looked up, the tested form may be a part): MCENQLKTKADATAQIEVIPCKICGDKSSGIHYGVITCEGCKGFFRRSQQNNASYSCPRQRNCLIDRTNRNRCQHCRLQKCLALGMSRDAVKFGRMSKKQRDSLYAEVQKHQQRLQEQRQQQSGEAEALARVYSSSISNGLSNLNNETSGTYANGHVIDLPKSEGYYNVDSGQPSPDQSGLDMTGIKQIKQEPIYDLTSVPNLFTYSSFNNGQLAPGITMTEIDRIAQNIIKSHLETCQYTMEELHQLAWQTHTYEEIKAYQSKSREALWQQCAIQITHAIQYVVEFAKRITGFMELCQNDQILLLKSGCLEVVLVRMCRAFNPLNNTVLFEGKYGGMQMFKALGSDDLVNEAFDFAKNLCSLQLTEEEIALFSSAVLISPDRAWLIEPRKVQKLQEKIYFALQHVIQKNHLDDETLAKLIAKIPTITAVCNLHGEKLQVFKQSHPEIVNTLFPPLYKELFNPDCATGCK

CC(=O)CC(=O)Nc1ccc(C)cc1C
inactive: [1] | [2] | [3] | [4] | [5] | [6] | [7]

CC(C)(C)C1=CC(=O)C(C(C)(C)C)=CC1=O
active: [1] 77.3 µM | [2] 50 µM | [3] 13.7 µM | [5] 30.5 µM | [9] 50 µM
inactive: [4] | [8]

COc1cccc(OC)c1O
inactive: [1] | [2] | [3] | [4] | [5] | [7]

C=CCOC(=O)CCCCCC
inactive: [1] | [2] | [3] | [4] | [5] | [8] | [9] | [7] | [10]

CC(C=O)Cc1ccc(C(C)(C)C)cc1 (stereo not drawn)
active: [3] 26.4 µM | [11] 31.1 µM | [12] 32.9 µM | [13] 36.4 µM | [14] 36 µM | [6] 40.7 µM | [15] 31.1 µM | [9] 79.1 µM | [7] 23.1 µM
inactive: [1] | [4] | [5] | [8]

c1ccc2[nH]cnc2c1
not listed: [8] | [9] | [11] | [12] | [13] | [14] | [15]
inactive: all other assays above

CN(C)CCOC(C)(c1ccccc1)c1ccccn1 (stereo not drawn)
inactive: [1] | [3] | [4] | [5] | [8] | [7] | [17]

BrCc1cccc(Oc2ccccc2)c1
active: [3] 58.4 µM | [9] 44.8 µM | [7] 43.3 µM
inactive: [1] | [2] | [4] | [6]

O=c1[nH]c(=O)c2cn[nH]c2[nH]1
inactive: [1] | [3] | [4] | [5] | [8] | [16] | [9]
